Experimental data from PubChem BioAssay AID504941 (Broad Institute, 2011).
Out of some 1,200 compounds screened, about 170 (14%) were called active. No rule for the calls is given here. Not all results are given here. Entries with a potency or affinity are not part of this list.

Experiment: twin-arginine translocation blockade, bacterial reporter – cherry-pick, set 2, plate reader, dose response (AID 504941)
Conditions: E. coli Tat transport reporter; series mostly up to 38 µM; activity change, negative = inhibition: at the top concentration

Activity change, negative = inhibition, inactive:
CN(CC(=O)NCCN1CCOCC1)S(=O)(=O)c1ccc(Cl)cc1 0.713%
COc1ccc(OC)c(NC(=O)NCc2cccnc2)c1 6.95%
Cc1cc(=O)[nH]c(Sc2c(-c3ccccc3)c3ccccc3[nH]c2=O)n1 2.85%
CN1CCN(c2cc3c(cc2F)c(=O)c(C(=O)O)cn3CCF)CC1 -97.2%
CC(C(=O)NC1CCCC1)N1CCN(S(=O)(=O)c2ccc(C(C)(C)C)cc2)CC1 (stereo not given) -20.3%
Cc1ccc(S(=O)(=O)N2CCC(C(=O)Nc3nnc(C)s3)CC2)cc1 0.142%
O=C(CCSc1nnc(-c2ccco2)o1)N1CCOCC1 -14.4%
CCc1ccc(-c2cc(C(=O)Nc3ccc(S(=O)(=O)NC(C)=O)cc3)c3ccccc3n2)cc1 -2.02%
CC(=O)c1ccc(NC(=O)C2CCCN2S(=O)(=O)c2cccc3cccnc23)cc1 (stereo not given) 16.2%
CN(c1ccccc1)S(=O)(=O)c1cccc(NC(=O)CN2C(=O)NC3(CCCC3)C2=O)c1 -4.76%
CC1(C)C2CCC1(C)C(NC(=O)/C=C/c1ccccc1)C2 (stereo not given) 3.31%
COc1ccc(Nc2nc3ccccc3nc2-n2nc(C)cc2C)cc1 13.7%
COc1ccccc1NC(=S)NC(=O)C(C)C 23.3%
COc1cc(NC(=O)C2CCCCC2)c(OC)cc1NC(=O)c1ccco1 -1.98%
Cc1ccc(-c2cc(C(F)F)n3ncc(C(=O)Nc4ccc(S(=O)(=O)Nc5ccccc5C)cc4)c3n2)cc1 -1.66%
Oc1c(Cl)cc(Cl)cc1C1Nc2ccccc2-n2cccc21 (stereo not given) -22.8%
O=C(c1cccnc1)C1CCCN(Cc2nc(Cc3ccccc3)no2)C1 (stereo not given) 2.5%
O=C(Nc1ccc2c(c1)OCCO2)C1CCCN(S(=O)(=O)c2cccnc2)C1 (stereo not given) 11.9%
CN1CCN(c2ccc(S(=O)(=O)N3CCCCC3)cc2NC(=O)c2cccc([N+](=O)[O-])c2)CC1 -5.17%
COc1c2ccoc2nc2c(OC)c(OC[C@@H](O)C(C)(C)O)ccc12 27.5%
Cc1ccnc(SCC(=O)c2cccs2)n1 -5.46%
CC(=O)c1cc(CN2CCN(C3CCCCC3)C(CCO)C2)cs1 (stereo not given) 5.91%
O=C1/C(=C/c2cccnc2)Oc2cc(OS(=O)(=O)c3ccccc3)ccc21 19.7%
COc1cccc(NC(=O)c2cccc(C(=O)Nc3cccc(OC)c3)n2)c1 -9.91%
Cc1ccc(S(=O)(=O)NC(C)(C)CSc2nnc(Nc3ccccc3)s2)cc1 -11.6%
CN1CCC(=NNC(=O)C(=O)Nc2cccc(Br)c2)CC1 25.9%
Cc1ccc(C)c(NC(=O)CN(C)C(=O)c2cccc(S(=O)(=O)N(C)C)c2)c1 8.53%
Cc1ncc(CN2CCN(CCC(C)C)C(CCO)C2)s1 (stereo not given) 8.33%
COc1ccc(C(=O)NC2(C(F)(F)F)C(=O)Nc3c2c(=O)[nH]c(=O)n3CCc2ccc(OC)c(OC)c2)cc1 (stereo not given) 0.11%
CC(C)OCC(O)CN1CCN(CC(O)COc2ccc3c(c2)OCO3)CC1 (stereo not given) 10.6%
CCCCN(C)C(=O)c1cc2cc([N+](=O)[O-])cc(OC)c2oc1=O 8.79%
Cc1cccc(N(CC(=O)NC2CCCC2)C(=O)CCCC(=O)Nc2ccccn2)c1 2.32%
CCCCn1c(N)c(N(CCOC)C(=O)COC(=O)C(C)Oc2ccc(Cl)cc2)c(=O)[nH]c1=O (stereo not given) 21%
O=C(Nc1nnc(S(=O)(=O)N2CCCCCC2)s1)c1ccccc1Br -23.6%
C=CCn1c(SCC(=O)NCc2ccc3c(c2)OCO3)nnc1-c1cccnc1 7.67%
COC(=O)C[C@H]1c2cc(F)cc(F)c2S(=O)(=O)N1C1CCN(Cc2ccccc2)CC1 1.35%
NC(=O)C1CCN(C(=O)c2ccco2)CC1 -11.7%
NC(=O)C1CCN(C(=O)CSc2nc3ccccc3o2)CC1 12.3%
O=C(CCc1nc2cccnc2n1Cc1ccccc1)N1CCOCC1 0.529%
O=C(CCSc1ccccc1)N1CCN(C(=O)c2ccco2)CC1 -12.1%
CN(Cc1ccccc1)c1ncnc2sccc12 1.04%
COC(=O)c1sccc1NC(=O)c1ccc2c(c1)OCO2 12.6%
Cc1ccccc1C(=O)N1CCC(C(=O)Nc2ccccc2Cl)CC1 18.5%
Cc1ccccc1C(=O)N1CCN(c2ccc(NC(=S)NC(=O)c3cccs3)cc2)CC1 17.9%
O=C(CC1SCCNC1=O)Nc1cccc(Cl)c1 (stereo not given) 6.89%
COc1cccc(CN2CCN(Cc3cc(OC)c(OC)cc3[N+](=O)[O-])CC2)c1 2.59%
COc1ccc(CCN2C(=O)CC(NNC(=O)c3ccc(F)cc3)C2=O)cc1OC (stereo not given) 4.71%
Cc1cc(C(=O)NNC(=O)c2ccc(F)cc2)c(C)s1 26.3%
Cc1nc(Cl)c(C(=O)NCc2ccccc2)c(C)c1Cl -2.15%
Cc1nn(Cc2ccccc2)c(C)c1NC(=O)c1noc2c1CCc1ccccc1-2 15.8%
CCOc1cccc(=O)c2c(C)n(-c3ccc(C(=O)O)cc3)c(C)c12 14.2%
O=C(CCCc1ccccc1)Nc1ccc2c(c1)OCCO2 9.47%
O=C(O)CC(NCc1ccco1)C(=O)OCCc1ccccc1 (stereo not given) 26.3%
Cc1cc(C)c2oc(=O)cc(CN3CCN(Cc4ccc5c(c4)OCO5)CC3)c2c1 4.31%
CCOC(=O)[C@H]1[C@H]2COc3ccc(Cl)cc3[C@@H]2N2C(=O)[C@H](C)NC(=O)[C@@]12C -1.43%
C[C@H]1NC(=O)[C@@]2(C)[C@@H](c3ccccc3)[C@H]3COc4ccccc4[C@H]3N2C1=O 15.3%
CC(=O)c1c(C)[nH]c(C(=O)CSc2nnc3ccccn23)c1C -0.324%
CC(=O)Oc1ccc2c(c1)OC(c1ccccc1)CC21CC(C)(C)NC(=S)N1 (stereo not given) 15.6%
C=CCC[C@H](Cc1ccc(F)cc1)C(=O)OC[C@@H](C)NC(=O)[C@H](CC=C)CC(=O)NCCO -6.43%
Nc1nc2n(n1)C(c1cccc(Br)c1)CC(c1ccccc1)N2 (stereo not given) 23%
CC(Oc1ccc2c(-c3ccccc3)cc(=O)oc2c1)C(=O)NCCCN1CCOCC1 (stereo not given) 12.1%
COc1ccccc1N1CCN(CC(=O)Nc2ccc3c(c2)OCCO3)CC1 12.1%
COc1cccc(CNC(=O)CN2C(=O)CCSc3ccc(S(=O)(=O)N4CCCC4)cc32)c1 -15.2%
Cc1ccc(NC(=S)NCCC2=CCCCC2)cc1 12.6%
O=C(NCc1ccccc1)c1ccc(CS(=O)(=O)c2ccccc2)o1 16.7%
CCC1CCCCN1Cc1nc2c(c(=O)n(C)c(=O)n2C)n1CCCc1ccccc1 (stereo not given) -2%
Cc1onc(C(=O)NCc2ccc(F)cc2)c1[N+](=O)[O-] -1.08%
O=C(CCC1CCCCC1)NCCN1CCOCC1 -15.1%
COCCCN=C(c1ccco1)n1c(=S)nc(-c2ccco2)n(CCCOC)c1=S 3.59%
O=C(CN1CCC(c2nc3ccccc3s2)CC1)NCc1cccs1 12.7%
O=C(Nc1ccc(C(=O)O)cc1)/C(=C\C=C\c1ccccc1)NC(=O)c1ccccc1Br -14.1%
O=C(Nc1cc(S(=O)(=O)N2CCOCC2)ccc1N1CCCC1)c1ccc(Cl)cc1 2.62%
Cc1cc(Oc2nc3c(C)cccn3c(=O)c2/C=C(\C#N)S(=O)(=O)c2ccc(Cl)cc2)ccc1Cl 2.58%
CCOC(=O)C1=C(C)Nc2ncnn2C1c1cc(Br)ccc1F (stereo not given) 5.94%
COc1ccc(NC(=O)C2CCN(Cc3cnn(-c4ccccc4)c3-n3cccc3)CC2)cc1OC 21%
Cc1ccn(C(=O)c2ccc(NC(=O)C3CC3)cc2)n1 -12.2%
O=C(CSc1cccc2cccnc12)N/N=C/c1ccncc1 35.7%
Clc1ccccc1CSc1nnc(-c2cccnc2)n1Cc1ccco1 -3.85%
CCN(CC)CC(=O)Nc1ccc(C)cc1C(=O)c1ccccc1 6.54%
COc1ccccc1NC(=O)NCCCCc1ccccc1 -5.9%
COc1ccc(CCNCC(O)COc2c(C)cccc2C)cc1OC (stereo not given) 2.06%
COCCNc1nc(N)c([N+](=O)[O-])c(NCC2CCCO2)n1 (stereo not given) -13.9%
CCOC(=O)c1sc(-c2ccccc2)cc1NC(=O)Nc1ccc([N+](=O)[O-])cc1 12.2%
O=C1c2cccc3cccc(c23)C(=O)N1CC1CCN(CC(O)COc2ccc3ccccc3c2)CC1 (stereo not given) 5.9%
Cc1cccc(OCC(O)Cn2c(=N)n(CCN3CCOCC3)c3ccccc32)c1 (stereo not given) -7%
COC(=O)COc1cccc(NC(=O)c2cccc(C)c2)c1 -3.33%
CCCc1[nH]nc2c1C(c1ccc(OC(=O)c3ccco3)cc1)C(C#N)=C(N)O2 (stereo not given) 1.36%
O=C1c2ccccc2NC(c2ccc(Cl)cc2Cl)N1O (stereo not given) 58.2%
CCOc1cc(/C=N/NC(=O)C(=O)NCc2cccnc2)ccc1O -1.14%
S=c1[nH]nc(-c2cccnc2)n1C1CCCCC1 0.199%
O=S(=O)(NC1CCCCC1)c1ccc(Cl)s1 6.67%
CCC(C)OC1OC(CO)C(O)C(O)C1NC(C)=O (stereo not given) 0.148%
C[C@@H]1C(c2ccc(F)cc2)=NN(c2ccccc2)[C@H]1C(=O)N1CCOC1=O 12.3%
O=C(Nc1ccccc1F)C1CCN(C(=O)Cc2ccccc2)CC1 -21.2%
CCN(CC)S(=O)(=O)N1CCC(C(=O)NC2CCCC2)CC1 1.37%
CCOc1cc(C(=O)N2CCCN(C)CC2)cc(OCC)c1OCC 17.2%
COC(=O)c1sc(NC(=O)CSc2nnnn2-c2ccc(C)cc2C)nc1C 13.6%
CN1CC(c2ccccc2Cl)C2(COc3ccccc3C2=O)C12C(=O)Nc1ccccc12 (stereo not given) 39.1%
CC1(C)c2ccccc2N2CC(=O)NC21/C=C/c1ccco1 (stereo not given) 29.5%
CCc1ccc(C(=O)Nc2ccc(S(=O)(=O)Nc3nc(C)cc(C)n3)cc2)o1 5.66%
Cc1ccc2nc(C(=O)O)c(C(=O)O)nc2c1 18.6%
O=C(Cn1c(=O)oc2cc(S(=O)(=O)N3CCc4ccccc43)ccc21)N1CCCCC1 0.63%
O=C(Cn1nnc(-c2ccccc2)n1)N/N=C/c1cccc([N+](=O)[O-])c1O 35%
COc1ccccc1N(CC(=O)NC1CCCC1)C(=O)c1csnn1 25.7%
Cc1cc(=O)oc2cc(OCC(=O)OCC(=O)N3CCc4ccccc43)ccc12 0.129%
